About 83,000 compounds went through this panel and 20% of them were active in at least one assay; those are over-represented in the sample as a whole.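 Testing used 96-well plates and a 48-hour single-concentration exposure. Example: -40 means 40% of the starting cells died.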 Unmarked numbers belong to inactive results. Activity calls are given as the source filed them. How the source made its calls: active means growth percent below 10; inactive means the rest.
These molecules were tested on HL-60(TB) leukemia (assay: NCI-60 one-dose screen, 48 h (100 = growth as untreated, 0 = no growth, -100 = all killed)). Conditions: 10 µM unless noted.

| SMILES | growth |
| --- | --- |
| CC(C)[C@H](CO)Nc1nc(Nc2ccc(C(=O)NCCNS(=O)(=O)c3cccc4c(N(C)C)cccc34)c(Cl)c2)c2ncn(C(C)C)c2n1 | -36.7% (active) |
| COc1ccc(C2C=C(c3ccc(Cl)c(Cl)c3)N=C3SC(C)=CN32)cc1 (stereo not given) | 83.3% |
| COc1ccc(NC(=O)n2nc(/C=C\c3ccc(O)c(OC)c3)cc2/C=C\c2ccc(O)c(OC)c2)cc1 | 5.32% (active) |
| CC1C(=NC(=O)c2cnccn2)C(C)C(c2ccc(Cl)cc2)NC1c1ccncc1 (stereo not given) | 108% |
| COc1cccc(-c2nc3sccn3c2-c2ccnc(NCCCNS(=O)(=O)c3ccc(F)cc3)c2)c1 | -13.5% (active) |

Source: PubChem BioAssay (NCI)
